Experimental data from PubChem BioAssay AID1259417 (TB Discovery Research, Infectious Disease Research Institute, 2018).
Hit rate of the full screen: of about 1,100 compounds, about 760 (69%) were called active. No rule for the calls is given here. So high a share suggests a set chosen from earlier hits. Some of the results follow.

Assay: M. tuberculosis growth inhibition, HTS (AID 1259417);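 also: bacteria grown with compound for 5 days at 37 °C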
Conditions: stronger effect = higher value, concentration not given here
[1] = M. tuberculosis DsRed fluorescence growth inhibition
[2] = M. tuberculosis growth inhibition

Row | Structure (SMILES) | inhibition [1] | inhibition [2] [%]
1 | Cc1ccc(C)c(-c2nnc(NC(=O)C3COc4ccccc4O3)o2)c1 (stereo not given) | 66.1% (active) | 90
2 | Cc1ccccc1C(=O)Nc1sc2c(c1C(=O)NCCO)CCC(C(C)(C)C)C2 (stereo not given) | 5.07% (inactive) | -17.9
3 | O=C(Nc1nnc(-c2ccc(Cl)s2)o1)C1CCCCC1 | 49.3% (active) | 59.3
4 | O=C(NCCc1ccc(Cl)cc1)C1CCC(CNc2c(N3CCCCC3)c(=O)c2=O)CC1 (stereo not given) | 96.1% (active) | 90
5 | CCOC(=O)CSc1nc(N)c(C#N)c(CC(C)C)c1C#N | -5.9% (inactive) | -4.83
6 | Cc1cc(-c2csc(Nc3ccc(S(N)(=O)=O)cc3)n2)ccc1F | 12% (inactive) | 9.99
7 | Cc1ccc(S(=O)(=O)NC(=O)Oc2cccc3cccnc23)cc1 | -0.272% (inactive) | -10.4
8 | CCCCc1cc(=O)oc2cc(OC(C)C(=O)OCC)c(Cl)cc12 (stereo not given) | 49.4% (active) | 93.7
9 | O=c1cc(-c2c(F)c(F)c(F)c(F)c2F)oc2ccccc12 | 99.2% (active) | 96.4
10 | Nc1ccccc1NCCOc1ccccc1 | 98.3% (active) | 98.7
11 | CCN(CC)c1ccc(NC(=O)c2ccc([N+](=O)[O-])o2)c(C)c1 | 98.8% (active) | 99.7
12 | CCOC(=O)CNC(=O)CSc1ncnc2c1nnn2Cc1ccccc1F | 17.3% (inactive) | 22.5
13 | Cc1ccc(-c2nnc(NC(=O)c3ccc([N+](=O)[O-])o3)o2)c(C)c1 | 97.8% (active) | 98.1
14 | CSc1nsc(SCC(=O)Nc2ccc(OC(C)=O)cc2)n1 | 8.33% (inactive) | 24.6
15 | CC1CCc2c(sc3ncn(C(C)C(=O)OCc4ccccc4)c(=O)c23)C1 (stereo not given) | 6.46% (inactive) | 8.18
16 | CC1CCc2nc3sc4c(c3c(N)c2C1)CCCC4 (stereo not given) | 99.8% (active) | 99.6
17 | CC1=NN(c2nc3ccccc3s2)C(=O)C1Cc1cccc2ccccc12 (stereo not given) | -2.3% (inactive) | 21.1
18 | Cc1ccc(-c2nnc(SCC(=O)Nc3cc(C)on3)o2)cc1 | 2.19% (active) | 50.5
19 | CC(C)(C)c1ccc(C(=O)N2N=C(c3ccccc3)CC2(O)C(F)(F)F)cc1 (stereo not given) | 2.12% (inactive) | -7.59
20 | O=C(Oc1ccc(Cl)cc1)c1ccc(N2CCOCC2)c([N+](=O)[O-])c1 | 4.2% (inactive) | 24.6
21 | CCCc1cc(-c2nc(-c3ccc(Br)cc3)cs2)ccn1 | 98.5% (active) | 100
22 | COc1ccc2nc(C)c3cc(C)oc3c2c1 | 99.8% (active) | 99.6

Row | Structure (SMILES) | inhibition [1] | inhibition [2] [%]
23 | COc1ccc(Cc2nnc(SCC(=O)NCc3ccco3)o2)cc1 | 32.4% (active) | 54.8
24 | Cc1ccc(-c2csc3ncn(C(C)C(=O)OC4CCCCC4)c(=O)c23)cc1C (stereo not given) | -0.545% (inactive) | -11
25 | NC1CCN(c2c(F)cc3c(=O)c(C(=O)O)cn(C4CC4)c3c2Cl)C1 (stereo not given) | 99.8% (active) | 100
26 | O=C(Nc1nnc(-c2ccc(Cl)cc2)o1)c1ccccc1F | 82% (active) | 89.7
27 | CCN1CCc2c(sc(NC(=O)c3ccccc3)c2-c2nc3ccccc3s2)C1 | 52.7% (active) | 77.8
28 | O=C(C[n+]1cc(-c2ccc(Cl)cc2)n2c1CCC2)N1c2ccccc2Sc2ccccc21 | 10.7% (inactive) | 3.46
29 | CCOC(=O)c1cnc(-n2nc(C)cc2C)nc1Nc1ccc(OC)cc1 | 54% (active) | 30.7
30 | O=C(c1ccco1)N(CCCn1ccnc1)c1nc2ccc(Br)cc2s1 | 98.9% (active) | 98.4
31 | O=C(Oc1ccccc1Cl)c1ccc(N2CCOCC2)c([N+](=O)[O-])c1 | 0.0336% (inactive) | 13.4
32 | Cc1c(C)n2c3c(=O)[nH]c(=O)n(C)c3nc2n1-c1ccccc1O | 97.2% (active) | 92.8
33 | CC(=O)c1cccc(Nc2nc(-c3ccccn3)cs2)c1 | 70.5% (active) | 74.6
34 | COc1ccc(-c2nnc(SCC(=O)NCCc3ccccc3)o2)cc1 | 93.3% (active) | 88.5
35 | CCOc1ccc(NC(=O)c2c(NC(=O)CNCCN3CCOCC3)sc3c2CCC3)cc1 | 100% (active) | 101
36 | CCOC(=O)CSc1nc(-c2ccccc2)ns1 | 51.6% (active) | 86.5
37 | Cc1ccc(C)c(-c2nnc(NC(=O)c3ccccc3F)o2)c1 | 80.6% (active) | 85.5
38 | CCC(Sc1nc2ccccc2o1)C(=O)Nc1nnc(C)s1 (stereo not given) | 92.7% (active) | 96.2
39 | Cc1ccc(CSCC(=O)Nc2ccccc2)cc1 | 3.53% (active) | 35.4
40 | COC(=O)CSc1nc(N2CCCCC2)c2c(c1C#N)CCCC2 | 26.1% (active) | 78.9
41 | COc1cccc(-c2nnc(NC(=O)C=Cc3cccs3)o2)c1 | -4.21% (inactive) | 4.98
42 | CCC1=NN(C(=O)c2ccncc2)C(O)(c2ccc(Br)cc2)C1 (stereo not given) | 97.9% (active) | 93.4
43 | COc1ccc(-c2c(C)oc3cc(OCC(=O)OC(C)C)ccc3c2=O)cc1OC | 13.8% (active) | 67.7
44 | O=C(Nc1nnc(-c2ccccc2)o1)c1nc2ccccc2s1 | 94.3% (active) | 94.8

Row | Structure (SMILES) | inhibition [1] | inhibition [2] [%]
45 | CCOC(=O)c1sc(NC(=O)CCSc2ccccc2)cc1C | 96.9% (active) | 84.1
46 | CC1=Nc2c(ccc3cccnc23)C1(C)C | 8.5% (active) | 35.9
47 | O=C(CC12CC3CC(CC(C3)C1)C2)Nc1ccc2ccccc2c1 | 99.1% (active) | 96.6
48 | Cc1cccc(C(=O)Nc2nnc(C3=COCCO3)o2)c1 | 8.04% (inactive) | 3.45
49 | CCOC(=O)N1CCN(CCC(=O)c2ccc(Cl)cc2)CC1 | 25.5% (active) | 58.7
50 | CCn1ccnc1CN(C)Cc1cn(-c2cc(C)ccc2C)nc1-c1ccccc1 | 16.9% (inactive) | 8.97
51 | O=C(NCc1ccco1)c1cc([N+](=O)[O-])cc([N+](=O)[O-])c1 | 97.8% (active) | 93.5
52 | COc1ccc(CCNC(=S)N2CCN(CC=Cc3ccccc3)CC2)cc1OC | 20.3% (inactive) | 12.5
53 | CC(C)OC(=O)COc1ccc2cc(-c3ccccc3)c(=O)oc2c1 | 61.1% (active) | 80.6
54 | Cc1c(Cl)ccc(OCCCN2CCCC(C)C2)c1C (stereo not given) | 99.2% (active) | 92.6
55 | C=CCOC(=O)COc1ccc2cc(-c3ccccc3)c(=O)oc2c1 | 93.1% (active) | 97
56 | Cc1ccccc1C(=O)Nc1sc2c(c1C(=O)N1CCN(Cc3ccccc3)CC1)CCCCC2 | -0.558% (inactive) | -12.1
57 | CC(C)(C)c1ccc(-n2c(=O)[nH]c3c(C(N)=O)nc(CCc4ccccc4)nc32)cc1 | 2.16% (inactive) | -28.9
58 | CCOC(=O)COc1ccc2cc(-c3nc4ccccc4s3)c(=O)oc2c1 | 88.6% (active) | 86.2
59 | FC(F)(F)c1ccccc1Nc1nc(-c2ccccn2)cs1 | 90.1% (active) | 86.1
60 | Cc1ccc(Oc2cc(NC(=O)CCCn3nc(C)c([N+](=O)[O-])c3C)cc([N+](=O)[O-])c2)cc1 | 0.414% (inactive) | -13.5
61 | COc1ccc(C)c2sc(N(CCCn3ccnc3)C(=O)c3cccs3)nc12 | 51.2% (active) | 44.6
62 | O=C(CCN1C(=O)c2ccccc2C1=O)Oc1cccc2cccnc12 | 99.5% (active) | 100
63 | O=[N+]([O-])c1ccc(NCCNc2nc3ccccc3nc2N2CCOCC2)cc1 | 8.52% (inactive) | -3.69
64 | CC(C)C(=O)Nc1nnc(-c2ccc(Br)cc2)o1 | 23.4% (active) | 38.6
65 | O=C(CSc1ccc(Cl)cc1)Nc1ccc(Cl)c(C(F)(F)F)c1 | 0.0104% (inactive) | -15.8
66 | CC(C)(C)C(=O)/C=C/Nc1ccccc1O | 99.2% (active) | 98.5

Row | Structure (SMILES) | inhibition [1] | inhibition [2] [%]
67 | Cc1ccc(-c2csc(-c3ccc(O)cc3)n2)cc1 | 3.54% (inactive) | 28.7
68 | Nc1c(C(=O)Nc2ccc(Br)cc2)sc2nc3c(c(-c4cccs4)c12)CCCC3 | 5.67% (inactive) | -16.7
69 | CCOc1cc(CNC23CC4CC(CC(C4)C2)C3)ccc1OCc1cccs1 | 99.7% (active) | 95.9
70 | O=c1oc(-c2ccccc2)cc(Cl)c1Cl | 61.6% (active) | 74
71 | O=C(OCn1nnc2ccccc2c1=O)c1ccccc1 | 40.5% (active) | 44.9
72 | O=C(Nc1cccc(Br)c1)c1ccc([N+](=O)[O-])s1 | 6.23% (inactive) | 3.28
73 | COc1ccc(-c2nnc(SCC(=O)OC3CCCCC3)o2)cc1OC | 50.5% (active) | 80.2
74 | O=C(Nc1nnc(-c2ccc(F)cc2)o1)c1ccc(Br)s1 | 66.4% (active) | 78.5
75 | Cc1ccc(-c2nnc(SCC#CCOC(=O)c3ccco3)o2)cc1 | 35.7% (active) | 20.4
76 | CC(C)Cn1c(N2CCN(Cc3ccc(Cl)c(Cl)c3)CC2)nc2c1c(=O)[nH]c(=O)n2C | 7.43% (active) | 34.1
77 | O=C(CCNc1ccc(Cl)c(C(F)(F)F)c1)c1cccs1 | 10.9% (active) | 35.4
78 | Cc1cc(Cl)ccc1NC(=O)CCc1ccc(S(=O)(=O)NCC(C)C)cc1 | 95.3% (active) | 83.6
79 | CC1=CC(C)(C)Nc2ccc(OC(=O)c3cccnc3)cc21 | 9.4% (active) | 36.8
80 | Cc1ccc(-c2csc(Nc3ccc(C(=O)O)c(O)c3)n2)cc1 | 94.8% (active) | 94.9
81 | O=C1NN=C2C1=NC1(CCCCC1)Cc1ccccc12 | 99.4% (active) | 99
82 | O=C(Nc1nnc(-c2ccc(Cl)cc2)o1)c1ccccc1Br | 12.4% (active) | 44.2
83 | CCCn1nnnc1NC(=O)c1cccs1 | 18.2% (inactive) | 29.4
84 | Cc1ccc(NC(=O)C23CC4CCC(CC(C4)C2)C3)cc1 | 99.7% (active) | 96.9
85 | Cc1ccc(-c2nnc(NC(=O)c3c(F)cccc3F)o2)c(C)c1 | 2.49% (inactive) | -10.3
